High-throughput results as filed in PubChem.
Sampled rows, rich in hits. Any-hit rate of the full collection: about 12%.
HP1b binding inh = HTS for Inhibitors of HP1-beta Chromodomain Interactions with Methylated Histone Tails; Potency, µM (doses to about 114 µM), for the others: top-dose activity change, negative = inhibition, actives largely listed as inhibitors; hit rate 0.56% among 390,000; AlphaScreen HP1-beta / biotin-H3K9me3 peptide binding; Chromobox protein homolog 1 (Homo sapiens), P83916; further: nearly all actives have a fitted effect of over 70% in size
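AlphaScreen: HP1-beta (50 nM) preformed 30 min with biotin-H3(1-18)K9me3 peptide (50 nM) in PBS pH 7.4, 0.01% Tween-20. Compound added for 30 min at RT, then streptavidin donor/nickel chelate acceptor beads (10 ug/mL) for 30 min.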
G9a block = qHTS Assay for Inhibitors of Histone Lysine Methyltransferase G9a; Histone-lysine N-methyltransferase EHMT2 (Homo sapiens), Q96KQ7; G9a H3K9 monomethylation, AlphaScreen, 2 h; Potency, µM (titrated, usually from 102 µM), for the others: at the top dose activity, negative = inhibition, most hits filed as inhibitors; hit rate 8.8% among 350,000; AID 504332, 2011; further: on the % scale 0 is the no-effect control and ±100 the full control effect; nearly all actives have a fitted effect of over 75% in size
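G9a (20 nM) was preincubated 15 min with compound, then reacted 2 h at room temperature with 500 nM biotin-H3K9 peptide and 20 µM SAM. Monomethyl-H3K9 detected by AlphaScreen using anti-H3K9me1 antibody.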
JMJD2A Tudor = qHTS Assay for Inhibitors of JMJD2A-Tudor Domain. AlphaScreen JMJD2A-Tudor / H3K4me3 peptide binding. Potency, µM (highest dose often 114 µM), for inactives: at the highest dose activity change, negative = inhibition, most hits filed as inhibitors. AID 504339, 2011. hit rate 4.4% among 390,000; further: on the % scale 0 is the no-effect control and ±100 the full control effect; nearly all actives have a fitted effect of over 50% in size
Sfp PPTase inh = qHTS Assay for Inhibitors of Bacillus subtilis Sfp phosphopantetheinyl transferase (PPTase); 4'-phosphopantetheinyl transferase ffp (Bacillus subtilis), Q9F4F7; Biochemical Sfp PPTase activity, qHTS; Potency, µM, inactives show largest response in the series, negative = inhibition, hits mostly inhibitors; hit rate 3.5% among 310,000; AID 1490, 2009;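 further: the enzyme is Sfp with the accession as filed and its product quenches rhodamine fluorescence; 0% = enzyme reaction without inhibitor and -100% = no enzyme wells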
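Sfp 15 nM + cpd, 15 min RT; start w/ rhodamine-CoA 5 uM, BHQ-2-YbbR 12.5 uM (final); 50 mM Hepes pH 7.6, 10 mM MgCl2, 0.01% NP-40, 0.01% BSA; read 525/598 nm at 0 and 30 min.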
L3MBTL1 block = qHTS Assay for the Inhibitors of L3MBTL1 | AlphaScreen L3MBTL1–H3K9me1 peptide binding | Potency, µM (doses to about 57.1 µM), without a hit: at the top dose activity, negative = inhibition, hits mostly inhibitors | Lethal(3)malignant brain tumor-like protein 1 (Homo sapiens), Q9Y468 | hit rate 0.66% among 230,000; further: on the % scale 0 is the no-effect control and ±100 the full control effect; nearly all actives have a fitted effect of over 60% in size
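AlphaScreen proximity signal between nickel-chelate acceptor and streptavidin donor beads (final 10 ug/mL) reports binding of 50 nM L3MBTL1 to 75 nM biotin-H3 K9me1 peptide; complex incubated with compounds 30 min at room temperature; cefsulodin titration as control.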
BAZ2B block = qHTS Assay for Inhibitors of BAZ2B; AlphaScreen BAZ2B-H3K14Ac peptide displacement; Potency, µM (doses to about 114 µM), inactives show at the highest dose activity change, negative = inhibition, actives largely listed as inhibitors; hit rate 4.4% among 360,000; further: on the % scale 0 is the no-effect control and ±100 the full control effect; nearly all actives have a fitted effect of over 60% in size
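Complex of BAZ2B and biotin-H3K14Ac (50 nM apiece) forms over 30 min at RT, then faces library compounds up to 110 uM for another 30 min; AlphaScreen beads added, 20 min dark incubation, luminescence read.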
Numbers without * were called inactive; ? = inconclusive; / = no result shown; [ ] = remark or other dose. The call rests on the fitted dose curve; in most records, active means well fitted curve in the direction sought with a large enough effect; inconclusive means small, poorly fitted or top-dose-only effect, or another doubt; inactive means no such curve, though single readings can be large; an effect the other way counts as inactive or inconclusive. Potency means the concentration at half of the fitted maximal effect.

SMILES	HP1b binding inh	G9a block	JMJD2A Tudor	Sfp PPTase inh	L3MBTL1 block	BAZ2B block
Cc1cccc(N(Cc2cc3ccc(C)cc3[nH]c2=O)C(=O)c2ccco2)c1	18%	?	-26%	22µM*	-21%	16%
Cc1ccc(C)c(NC(=O)Cc2coc3cc(C)cc(C)c23)c1	28%	-4%[59 µM]	-18%	/	/	2%
CCOC(=O)c1cnn2c(N)c(C#N)cnc12	15%	45µM*	?	-26%	-4%	?
CN1CCN2c3ccccc3CC3(C(=O)OC(C)(C)OC3=O)C2C1 (stereo unspecified)	21%[57 µM]	/	5%[57.1 µM]	/	/	/
CCc1ccccc1NC(=O)c1ccc2c(O)c(S(=O)(=O)c3ccccc3)c(=O)[nH]c2c1	6%	16µM*	79µM*	/	/	?
CC1(C)Cc2c(cnn2-c2ccc(F)cc2)C(NC(=O)c2ccco2)C1 (stereo unspecified)	40%	11%	-7%	8%	/	-10%
CCc1ccc(NS(=O)(=O)c2ccc3oc(=O)c4ncn(CC)c4c3c2)cc1	4%	10µM*	-25%	/	/	?
CCOC(=O)c1ccc(CN(Cc2ccc(F)cc2)S(=O)(=O)c2cc(C(=O)Nc3ccccc3CC)ccc2F)cc1	54%	0%[59 µM]	-11%	/	/	1%
CCc1ccc(NS(=O)(=O)c2[nH]ncc2C(=O)OC)cc1	18%	2.5µM*	56µM*	/	/	?
O=C(/C=C/c1ccc([N+](=O)[O-])cc1)N(c1ccccn1)C1CCCCC1	?	5.6µM*	56µM*	-1%	?	/
O=C(CCl)Nc1ccc(-c2ccccc2)cc1	72%	0%	-11%	19%	-14%	3%
CC(=O)N1CCN(c2ccc(NCc3ccc(F)cc3)cc2)CC1	6%	7.9µM*	?	40µM*	-9%	-35%
Cc1nnc(N/N=C/C(C)c2ccccc2)[nH]c1=O (stereo unspecified)	28%	?	0.89µM*	79µM*	5%	-25%
CCOCCCN(Cc1ccco1)C(=O)c1cc2c(s1)-c1c(C)cccc1OC2	143%	133%[59 µM]	104%	/	/	86%
Cc1cc(N2C(=O)C=CC2=O)c([N+](=O)[O-])cc1C	5.6µM*	1.3µM*	6.3µM*	-98%	-10%	56µM*
CC(=O)Nc1ccn(C2CC3OCC(NC(=O)C(NC(=O)OC(C)(C)C)C(C)OCc4ccccc4)C3O2)c(=O)n1 (stereo unspecified)	11%	/	-14%	8%	/	/
COc1ccc(-n2c(CN3CCC(C(N)=O)CC3)nc3ccc([N+](=O)[O-])cc3c2=O)c(OC)c1	33%	56µM*	-19%	4%	/	?
Cc1ccc(CNC(=O)c2nn(C)c3c2CSc2ccc(C)cc2-3)cc1	22%	-10%[12.7 µM]	-2%	/	/	-9%
CN(C)c1ccc(NC(=O)CCn2c(=S)oc3ccccc32)cc1	-2%	?	?	1%	-1%	25µM*
Cc1ccc(S(=O)(=O)N[C@H]2COC(=O)[C@H](C)COC(=O)[C@H](C)NC(=O)C/C=C\[C@H]2C)cc1	/	/	/	22%	/	/
O=C(Nc1cccnc1)Nc1cccc(F)c1	50%	5%	-1%	20%	/	-13%
CC(C)(C)C(=O)CSc1nc2ncc(Br)cc2[nH]1	54%	50µM*	?	8%	2%	-14%
CN(C)CCn1c2c(c(SCC(=O)Nc3cccc4ccccc34)nc1=O)CCCC2	15%	45µM*	-15%	/	-2%	-5%
Cc1cc(C)n(-c2nnc(C)n2N)n1	6%	50µM*	?	9%	4%	-14%
